Source: PubChem BioAssay
GPR151 ag = activators of human GPR151; activation, % at 11.2 µM; AID 1508602; hit rate 1% among 650,000; PathHunter beta-arrestin GPR151 cells, luminescence; in the data active means activation above about 4.9%;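 further: 0% = median of compound wells and 100% = cells with positive control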
MITF inh = human MITF inhibition, primary screen; inhibition, % at 2.6 µM; AlphaScreen MITF homodimerization, bead proximity signal; hit rate 0.91% among 650,000; O75030; AID 1259374; in the data active means inhibition above about 50%;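 further: 0% = vehicle wells with protein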
Target sequence (O75030 whole entry, looked up): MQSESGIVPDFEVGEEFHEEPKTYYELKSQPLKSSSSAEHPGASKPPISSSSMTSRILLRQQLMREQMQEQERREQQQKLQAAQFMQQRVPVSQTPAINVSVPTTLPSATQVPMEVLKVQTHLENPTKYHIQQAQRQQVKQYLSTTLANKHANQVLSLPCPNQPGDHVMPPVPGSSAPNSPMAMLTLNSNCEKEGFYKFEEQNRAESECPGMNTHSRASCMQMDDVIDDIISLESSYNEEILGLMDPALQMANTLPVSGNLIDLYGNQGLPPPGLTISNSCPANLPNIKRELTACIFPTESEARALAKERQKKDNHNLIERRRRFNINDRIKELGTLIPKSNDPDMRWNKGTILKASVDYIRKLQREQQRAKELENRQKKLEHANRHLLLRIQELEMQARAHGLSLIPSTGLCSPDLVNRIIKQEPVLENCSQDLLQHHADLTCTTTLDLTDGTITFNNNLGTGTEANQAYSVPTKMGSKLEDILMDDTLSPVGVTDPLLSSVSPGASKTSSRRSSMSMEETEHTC
FBW7 act = activators of human E3 ligase FBW7; normalized activity (activation), % at 26.1 µM; hit rate 0.13% among 650,000; AlphaScreen FBW7–phospho-cyclin E peptide binding, activator screen; in the data active means normalized activity above about 1.9%;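 further: purified mutant Fbw7 with reduced substrate affinity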
TEAD-YAP block = TEAD-YAP interaction inhibition | HEK-TIYL cells, TEAD-Gal4/YAP UAS-luciferase luminescence | inhibition, % at 9.12 µM | hit rate 1.4% among 640,000 | AID 1259422; in the data active means inhibition above about 32%;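 further: 0% = median of test compound wells and 100% = reference inhibitor wells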
GPR151 confirm = human GPR151 activation, confirmation screen; shares compounds with GPR151 ag; GPR151 PathHunter beta-arrestin cells, luminescence, 90 min; % of EA-reagent control over plate median; activation, % at 11.2 µM; 6,700 tested, under 10 active;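 active means mean percent activation across replicates above the confirmation screen cutoff of 4.91%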
GPR119 counter = activates human GPR119 in a GPR151 counter-screen; shares compounds with GPR151 ag; GPR119 PathHunter beta-arrestin cells, luminescence, 90 min; 0 = compound-well median, 100 = enzyme-acceptor control; activation, % at 11.2 µM; hit rate 0.3% among 6,700; AID 1508611;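 active means mean percent activation in the counterscreen above 29.09%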;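 further: counterscreen on off-target GPR119 to flag nonselective hits from the GPR151 activator screen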
Starred values were filed as active, the others as inactive; / = no result given; ! = repeats disagree. Most compounds without a hit are left out; they make up all but 3.5% or so of the library.

SMILES | GPR151 ag | MITF inh | FBW7 act | TEAD-YAP block | GPR151 confirm | GPR119 counter
Cc1nnc(NC(C)c2ccccc2)[nH]c1=O (stereo not given) | 5.5* | -3 | 0 | -1 | 0 | 4
COc1ccc(CN2CCC(CO)(Cc3ccccc3)CC2)cc1Cn1cccn1 | 9.4* | 6 | 0 | 6 | -1 | -6
CCn1c(=O)n(-c2ccccc2C)c(=O)c2c3c(sc21)CN(C(C)=O)CC3 | 9.0* | 0 | 0 | -5 | -1 | -10
COc1ccc([N+](=O)[O-])cc1NC(=O)/C=C/c1ccc(F)cc1 | 8.8* | 12 | 0 | 19 | 0 | -15
O=C(Nc1nc2ccccc2s1)c1ccc(N2C(=O)CCC2=O)cc1 | 0 | -2 | 0 | -50 | / | /
O=S(=O)(c1ccc(S(=O)(=O)N2CCC3(CC2)OCCO3)cc1)N1CCCC1 | -1 | 7 | 0 | -3 | / | /
CC(C)=CCN1CCN(Cc2ccc(-n3cccn3)cc2C)CC1CCO (stereo not given) | 11* | 8 | 0 | -13 | 0 | 0
COC(=O)c1cc(OC)c(OC)cc1NC(=O)c1ccccc1C | 9.7* | 14 | 0 | 3 | 1 | -6
CCOC(=O)CSc1nc2nccnc2c(=O)n1Cc1ccccc1 | 5.0* | 5 | 0 | 1 | 0 | -1
CCOCCOC(=O)C1=C(C)NC2=C(C(=O)CC(c3ccc(Cl)cc3)C2)C1c1ccc(Cl)cc1 (stereo not given) | 7.4* | -1 | 0 | 17 | -1 | -4
COc1ccc(/C=C/c2nc(-c3cccnc3)no2)cc1OC | 8.7* | -2 | 0 | -66 | 0 | -15
CCOc1ccc(-c2cc(=O)c3cc(NC(=O)c4ccccc4Br)ccc3o2)cc1 | 5.1* | -2 | 0 | -39 | -1 | -11
COc1cc(/C=C2/C(=O)NC(=O)N(c3ccc(Cl)cc3)C2=O)cc(OC)c1O | 16* | 12 | 0 | 4 | 0 | 12
Cc1nnc(SCc2cc(=O)n3[nH]cnc3n2)s1 | 5.7* | 14 | 0 | 11 | -1 | -5
CCN(CC)c1ccc(/C=N/n2cnnc2)c(O)c1 | 10* | -3 | 0 | 2 | 1 | 0
O=C(Nc1cccc(Cl)c1)N1CCN(c2ccc(Nc3cccnc3)nn2)CC1 | 6.1* | 16 | 0 | -4 | 1 | 1
O=C(COC(=O)c1ccc2c(c1)C(=O)N(c1cccc(Cl)c1)C2=O)c1ccc([N+](=O)[O-])cc1 | 0 | 1 | 0 | 3 | / | /
O=C(CN(C(=O)c1csnn1)c1ccc(F)cc1)NCc1ccccc1 | 5.6* | 8 | 0 | -2 | -1 | -6
CCCN1C(=O)c2ccc3c4c(ccc(c24)C1=O)CC3 | 1 | -4 | 0 | -3 | / | /
CC(C)c1nc(C(=O)N2CCCC(N3CCOCC3)C2)cs1 (stereo not given) | 6.7* | -7 | 0 | 5 | -2 | -19
COc1cn(CC(=O)Nc2cccc(F)c2)c(CN2CCCCCC2)cc1=O | 3 | 0 | 0 | -11 | / | /
CCn1cc(CCC(=O)NC(C)C)c2ccccc21 | 5.6* | 3 | 0 | -1 | 0 | 8
COC(=O)c1ccccc1NC(=O)Nc1ccc2c(c1)CCC2 | 0 | -16 | 0 | 0 | / | /
CCOC(=O)C1CCCN(Cc2cc(Cl)c3cccnc3c2O)C1 (stereo not given) | 0 | 36 | 0 | 16 | / | /
COCc1ccc(CN2CCCC(N(C)CCc3ccccc3)C2)o1 (stereo not given) | 5.1* | 6 | 0 | -8 | -1 | -6
SMILES | GPR151 ag | MITF inh | FBW7 act | TEAD-YAP block | GPR151 confirm | GPR119 counter
CCOC(=O)c1nnn(CC(=O)Nc2cc(Cl)ccc2OC)c1C(=O)OCC | 0 | -2 | 0 | 2 | / | /
C/C(CCC(=O)OC[C@H]1O[C@H](C#Cc2ccccc2)C=C[C@@H]1Oc1ccc(C)cc1)=N\O[C@H](C)CN1CCCc2nc(C)c(C)cc21 | 7.0* | 11 | 0 | / | 0 | -5
Cc1ccc(Oc2nc3ccccn3c(=O)c2/C=C(\C#N)C(=O)N2CCOCC2)cc1 | 4.9* | 3 | 0 | 2 | -1 | -10
COCCCNCCOCCOc1ccc(Br)cc1Cl | 0 | 30 | 0 | 13 | / | /
COc1ccc2c(c1)C(=NO)c1cc(OC)ccc1-2 | 0 | 12 | 0 | -17 | / | /
Cc1ccnc(SCc2nc3ccc(Cl)cn3c2Br)n1 | -1 | 7 | 0 | -40 | / | /
COC(=O)c1cc2sc(C)cc2n1Cc1cc(=O)n2ccccc2n1 | 9.1* | -3 | 0 | -1 | 0 | 2
COc1ccc(-c2noc(CN3C[C@@H]4CCC[C@H]3C4)n2)cc1 | 2 | 6 | 0 | -33 | / | /
Cc1ccc(CNC(=O)c2sccc2-n2cccc2)cc1 | 5.6* | 16 | 0 | 2 | 0 | 7
Oc1ccc2nc(-c3ccccc3)[nH]c2c1 | -4 | 2 | 0 | -9 | / | /
CCNS(=O)(=O)c1ccc(NC(=O)c2c(OC)cccc2OC)cc1 | -1 | 8 | 0 | -5 | / | /
COc1ccc(C(=O)c2sc3nc(C)cc(C)c3c2N)c(OC)c1 | 7.0* | 2 | 2 | -5 | 0 | 8
CCC(c1nnnn1CCC(C)C)N1CCN(CC)CC1 (stereo not given) | -1 | 1 | 0 | 4 | / | /
COc1ccc(NC(=O)C(=O)NCc2ccncc2)cc1 | 5.1* | 1 | 0 | 4 | -1 | -14
CCCCCCCC(=O)OC[C@@H](COP(=O)(O)O[C@@H]1[C@@H](O)[C@H](OP(=O)(O)O)[C@@H](OP(=O)(O)O)[C@H](O)[C@@H]1O)OC(=O)CCCCCCC | -2 | 19 | / | / | / | /
O=c1[nH]c(Cc2ccccc2)nc2c1C1(CCCCC1)Cc1ccccc1-2 | 5.1* | -18 | 0 | -7 | 1 | 14
Cc1cc(NCCOc2ccccc2)nc(N2CCN(Cc3ccc4c(c3)OCO4)CC2)n1 | 6.0* | 6 | 0 | 8 | 2 | 3
CCN(c1ccccc1)S(=O)(=O)c1ccc(NC(=S)NC(C)=O)cc1 | -1 | -2 | 0 | 20 | / | /
Cc1ccc(C(=O)COC(=O)CN2C(=O)C3C4C=CC(C4)C3C2=O)cc1[N+](=O)[O-] (stereo not given) | 13* | 1 | 0 | 3 | 0 | 10
Cc1ccc(C)c(OCC(=O)NCCCN(C)C)c1 | 9.1* | 10 | 0 | 8 | -1 | -12
COc1ccc2nc(Nc3nc(C)c(C)c(=O)[nH]3)nc(C)c2c1 | -1 | -3 | 0 | -55 | / | /
